Here are results for eight compounds from PubChem BioAssay (NCI).

Among the test systems are HCT-15 colon; HT29 colon; SNB-75 CNS; SNB-19 CNS; U251 CNS; PC-3 prostate; SK-MEL-5 melanoma; UACC-62 melanoma; LOX IMVI melanoma; SK-MEL-28 melanoma; SK-MEL-2 melanoma; EKVX NSCLC; SN12C renal; UO-31 renal; TK-10 renal; ACHN renal; CAKI-1 renal; A498 renal; CCRF-CEM leukemia; MOLT-4 leukemia.
Assay in all cases: NCI-60 one-dose screen, 48 h (100 = growth as untreated, 0 = no growth, -100 = all killed)
What all share (details): 10 µM unless noted

Structures are written as SMILES. About 83,000 compounds went through this panel and 20% of them were active in at least one assay; those are over-represented in the sample as a whole.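 In brief: 96-well plates, 48 h treatment, single concentration, percent growth endpoint.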 Values without a mark were called inactive. Activity calls are given as the source filed them. The calls were made as follows: active = growth percent below 10; inactive = the rest.

As for `CCN(CC)c1ccc(-c2cc(-c3cc(OC)c(OC)c(OC)c3)nc(N3CCC(O)CC3)c2C#N)cc1`, the growth in the test on HCT-15 colon was -36.7% (active); in the test on HT29 colon, -32.7% (active); in the test on SNB-75 CNS, -41.5% (active); in the test on SNB-19 CNS, 15.4%; in the test on U251 CNS, -32.5% (active); in the test with PC-3 prostate, 13.1%. The growth is -99.4% (active) in the test on SK-MEL-5 melanoma; -49.9% (active) in the test on UACC-62 melanoma; -27.8% (active) in the test with LOX IMVI melanoma; -46.6% (active) in the test on SK-MEL-28 melanoma; -66.6% (active) with SK-MEL-2 melanoma; 18.6% in the test on EKVX NSCLC. In addition, the growth is 13.5% in the test on SN12C renal; -43.9% (active) with UO-31 renal; 3.06% (active) with TK-10 renal; 7.6% (active) with ACHN renal; -31.7% (active) in the test with CAKI-1 renal; 29% in the test on A498 renal. The growth is 16.4% in the test with CCRF-CEM leukemia and 2.73% (active) with MOLT-4 leukemia.
`CC1(C)CC(=O)C2=C(C1)C(c1ccc(Cl)cc1)n1ncc(C#N)c1N2` (configuration not stated): the growth in the test with HCT-15 colon is 105%; in the test with HT29 colon, 106%; in the test with SNB-75 CNS, 75.6%; in the test on SNB-19 CNS, 96.5%; in the test on U251 CNS it was 97.8%; with PC-3 prostate, 90.4%. Also, the growth with SK-MEL-5 melanoma was 95.4%; in the test with UACC-62 melanoma it was 89.8%; in the test with LOX IMVI melanoma, 107%; with SK-MEL-28 melanoma, 112%; in the test with SK-MEL-2 melanoma, 103%; in the test with EKVX NSCLC it was 92.8%. Moreover, the growth in the test with SN12C renal is 90.9%; in the test on UO-31 renal, 85.5%; in the test with TK-10 renal, 107%; with ACHN renal it was 93.2%; in the test with CAKI-1 renal it was 90.3%; in the test with A498 renal it was 103%. Besides, the growth in the test on CCRF-CEM leukemia was 98.4%; in the test on MOLT-4 leukemia it was 98.1%.
For `COC1C(O)CC(OC2CC(OC3CC(O[C@@H]4C(=O)c5c(cc6cc(OC7CC(OC8CC(O)C(O)C(C)O8)C(O)C(C)O7)c(C)c(O)c6c5O)CC4[C@H](OC)C(=O)O)OC(C)C3O)OC(C)C2O)OC1C` (some centres not stated), the growth with HCT-15 colon was 48.6%; in the test on HT29 colon, 20.3%; with SNB-75 CNS it was -22.7% (active); in the test on SNB-19 CNS, 21.4%; with U251 CNS, 0.444% (active); with PC-3 prostate it was 21.8%. For the same compound, the growth was -45.9% (active) with SK-MEL-5 melanoma; -0.0213% (active) in the test on UACC-62 melanoma; -12.7% (active) with LOX IMVI melanoma; 3.33% (active) in the test on SK-MEL-28 melanoma; -34.2% (active) in the test on SK-MEL-2 melanoma; 40.4% in the test on EKVX NSCLC. The growth in the test on SN12C renal is 20.7%; in the test on UO-31 renal, 1.52% (active); in the test with TK-10 renal, 34.1%; with ACHN renal, 2.86% (active); with CAKI-1 renal, 18.1%; with A498 renal, -15.2% (active). The growth was 46.1% with CCRF-CEM leukemia and 27.2% in the test with MOLT-4 leukemia.
Regarding `O=c1cc(-c2ccccc2)nc(SCc2nc3cc(Cl)c(Cl)cc3[nH]2)[nH]1`, the growth in the test with HCT-15 colon was 98%; in the test on HT29 colon, 96.4%; in the test on SNB-75 CNS, 86%; with SNB-19 CNS it was 109%; in the test on U251 CNS, 99.9%; with PC-3 prostate it was 103%. Further, the growth was 105% in the test with SK-MEL-5 melanoma; 105% with UACC-62 melanoma; 98% in the test on LOX IMVI melanoma; 111% with SK-MEL-28 melanoma; 91.3% with SK-MEL-2 melanoma; 102% in the test on EKVX NSCLC. Also, the growth with SN12C renal was 105%; with UO-31 renal it was 81.7%; with TK-10 renal, 104%; in the test on ACHN renal, 97.3%; with CAKI-1 renal it was 93.3%; in the test on A498 renal, 93.7%. For the same compound, the figures for the growth with CCRF-CEM leukemia and in the test on MOLT-4 leukemia were 124% and 95.5%, respectively.
As for `COc1ccc(/C=C2\CN(C(=O)C(Cl)Cl)C/C(=C\c3ccc(OC)c(OC)c3)C2=O)cc1OC`, the growth with HCT-15 colon is -38.9% (active); in the test with HT29 colon it was 10.8%; with SNB-75 CNS, 10.9%; in the test with SNB-19 CNS, 6.34% (active); in the test on U251 CNS, -17.4% (active); with PC-3 prostate, -7.16% (active). Moreover, the growth in the test on SK-MEL-5 melanoma was -58.8% (active); with UACC-62 melanoma, -59.6% (active); in the test on LOX IMVI melanoma it was -67.8% (active); with SK-MEL-28 melanoma it was -8.59% (active); in the test on SK-MEL-2 melanoma it was 14.9%; in the test with EKVX NSCLC, 8.31% (active). In addition, the growth in the test on SN12C renal was -60.6% (active); in the test with UO-31 renal, -99% (active); with TK-10 renal it was 22%; in the test on ACHN renal, -82.7% (active); in the test on CAKI-1 renal, -17.2% (active); in the test with A498 renal, -48.2% (active). The growth with MOLT-4 leukemia is 5.43% (active).
Turning to `CNC(=O)c1cc(Oc2ccc3c(c2)sc2nc(-c4ccc(Cl)c(C(F)(F)F)c4)cn23)ccn1`, the growth was 65% in the test on HCT-15 colon; 56% with HT29 colon; 81.4% with SNB-75 CNS; 77.2% in the test on SNB-19 CNS; 71.9% in the test with U251 CNS; 45.3% in the test on PC-3 prostate. Besides, the growth with SK-MEL-5 melanoma was 18.8%; in the test with UACC-62 melanoma, 60.6%; in the test with LOX IMVI melanoma it was 50%; in the test with SK-MEL-28 melanoma, 80.1%; in the test with SK-MEL-2 melanoma it was 59.4%; in the test with EKVX NSCLC, 46.7%. Also, the growth is 64.4% with SN12C renal; 58.8% with UO-31 renal; 48.3% in the test with TK-10 renal; 62.9% in the test on ACHN renal; 74.1% with CAKI-1 renal; 50.6% in the test on A498 renal. Further, the growth with MOLT-4 leukemia is 41.6%.
`CC(=O)N1N=C(c2ccc(Nc3nc(Nc4ccc(F)cc4)nc(Nc4ccc(F)cc4)n3)cc2)CC1c1ccc(N(C)C)cc1` (configuration not stated): the growth with HCT-15 colon is 46.9%; in the test on HT29 colon, 50.7%; in the test on SNB-75 CNS it was 62.7%; in the test on SNB-19 CNS it was 66.2%; with U251 CNS, 49.8%; in the test on PC-3 prostate it was 32.8%. Besides, the growth with SK-MEL-5 melanoma was 29.3%; with UACC-62 melanoma, 57%; in the test on LOX IMVI melanoma, 52.5%; in the test on SK-MEL-28 melanoma it was 64.2%; with SK-MEL-2 melanoma, 40.3%; in the test with EKVX NSCLC, 47.5%. In addition, the growth with SN12C renal was 100%; in the test with UO-31 renal, 34%; in the test with TK-10 renal, 72.9%; in the test with ACHN renal, 58.7%; with CAKI-1 renal it was 59.3%; with A498 renal, 63.5%. For the same compound, the figures for the growth with CCRF-CEM leukemia and in the test on MOLT-4 leukemia were -2.06% (active) and 14.2%, respectively.
Regarding `Oc1nc(NCc2ccccc2)sc1/C=C1\C=Nc2ncccc21`, the growth was 67.4% in the test with HCT-15 colon; 57.9% in the test with HT29 colon; 37.3% in the test on SNB-75 CNS; 63.3% in the test on SNB-19 CNS; 51.1% in the test on U251 CNS; 71.3% with PC-3 prostate. In addition, the growth in the test on SK-MEL-5 melanoma is 70%; with UACC-62 melanoma, 69.7%; in the test on LOX IMVI melanoma, 52.1%; in the test with SK-MEL-28 melanoma, 69.2%; with SK-MEL-2 melanoma, 72.9%; in the test with EKVX NSCLC, 73.7%. The growth is 72.8% in the test with SN12C renal; 84.8% in the test on UO-31 renal; 64.4% with TK-10 renal; 29.2% with ACHN renal; 74.6% with CAKI-1 renal; 63.4% in the test with A498 renal. Further, in the test with MOLT-4 leukemia, the growth was 52.4%.
